# From PubChem BioAssay
# Some of the results follow. Calls of active or inactive are those of the source.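 Rule for the calls, unless noted: active = inhibition above the hit cutoff set in the earlier primary screen (cut at about 27% in these data); inactive = the rest.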
# Biological target: Bcl-2-like protein 1 (Homo sapiens) (UniProt Q07817)
# Experiment: Bcl-xL inhibitors blocking Bim BH3 binding, confirmation, counter-screen for MCL1 inhibitor project, biochemical, fluorescence polarization (AID 2166;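 active = inhibition above a cutoff equal to the mean inhibition of all tested compounds plus 3 SD, cut at about 30% in these data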)
# Details: GST-Bcl-xL / FITC-Bim BH3 peptide FP binding; at 10.9 µM; stronger effect = higher value
# Bcl-2-like protein 1 (Homo sapiens), sequence (Q07817 whole entry, looked up): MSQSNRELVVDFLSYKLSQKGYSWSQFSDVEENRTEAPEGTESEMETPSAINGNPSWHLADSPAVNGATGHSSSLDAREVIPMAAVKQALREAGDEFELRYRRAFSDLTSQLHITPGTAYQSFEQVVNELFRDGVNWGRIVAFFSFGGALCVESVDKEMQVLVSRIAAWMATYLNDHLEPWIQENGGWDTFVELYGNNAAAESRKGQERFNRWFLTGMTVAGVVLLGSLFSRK
row,SMILES,inhibition
1,O=C1NC(=O)N(c2ccccc2)C(=O)/C1=C/c1ccc([N+](=O)[O-])s1,36.9% (active)
2,COc1cccc(N2C(=O)NC(=O)/C(=C\c3cn(C)c4ccccc34)C2=O)c1,189% (active)
3,COc1ccc(N2C(=O)/C(=C/c3ccco3)C(=O)NC2=S)cc1,50.7% (active)

# Biological target: Protein phosphatase methylesterase 1 (Homo sapiens) (UniProt Q9Y570)
# Experiment: PME-1 inhibitor activity retest, confirmation, biochemical, fluorescence polarization, FP-Rh probe, triplicate (AID 2171);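 note: 0% = enzyme with DMSO and 100% = wells lacking PME-1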
# Details: recombinant PME-1, FP-Rh probe fluorescence polarization; at 5.9 µM; stronger effect = higher value
# Protein phosphatase methylesterase 1 (Homo sapiens), sequence (Q9Y570 whole entry, looked up): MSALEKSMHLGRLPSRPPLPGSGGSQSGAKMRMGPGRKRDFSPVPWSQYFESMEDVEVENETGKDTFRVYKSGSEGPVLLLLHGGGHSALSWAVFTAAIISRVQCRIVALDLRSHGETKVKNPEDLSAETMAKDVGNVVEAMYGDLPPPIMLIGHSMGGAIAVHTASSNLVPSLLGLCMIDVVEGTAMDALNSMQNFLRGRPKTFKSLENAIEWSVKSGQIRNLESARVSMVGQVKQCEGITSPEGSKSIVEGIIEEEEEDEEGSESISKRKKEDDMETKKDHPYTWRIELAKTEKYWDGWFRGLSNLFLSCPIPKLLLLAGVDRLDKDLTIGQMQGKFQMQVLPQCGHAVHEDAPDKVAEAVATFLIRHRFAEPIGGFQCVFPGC
row,SMILES,inhibition
1,C[n+]1c(-c2ccccc2)c2cc(N)ccc2c2ccc(N)cc21,83.5% (active)
2,COc1ccc(-n2c(/C=C/c3ccc(O)c(O)c3)nc3ccccc3c2=O)cc1,-10.6% (inactive)
3,COc1cccc(OC)c1C1=NCC(=O)Nc2c1oc1ccc(Br)cc21,52.8% (active)
4,N#Cc1ccccc1Cn1cc(C(=O)C2CC2)c2ccccc21,66.3% (active)
5,CC(C)C(=O)c1cn(Cc2ccccc2C#N)c2ccccc12,62.8% (active)
6,NP(=O)(OCCCc1ccccc1)Oc1ccccc1Cl (stereo unspecified),86.4% (active)
7,CN(C)C1(c2nnnn2CCOC(=O)Nc2ccc(Cl)cc2)CCCCC1,25% (inactive)
8,O=P(CCl)(Nc1ccccc1)C(Cl)(Cl)Cl (stereo unspecified),45.2% (active)
9,CC(=O)c1ccc2c(c1)C1C(Cl)C(Sc3ccccc3[N+](=O)[O-])CC1C(c1ccccc1[N+](=O)[O-])N2 (stereo unspecified),20.4% (inactive)
10,CC(C)CCOP(N)(=O)Oc1ccccc1Cl (stereo unspecified),42.3% (active)
11,CCOC(=O)c1c(NS(=O)(=O)c2ccccc2)n(CCCOC)c2nc3ccccc3nc12,0.94% (inactive)
12,Oc1ccc(/C=N/NP(=S)(c2ccccc2)c2ccccc2)c(O)c1O,-8.43% (inactive)
13,Cc1oc(-c2ccccc2)nc1CN1C(=O)CN=C(c2ccccc2)c2ccccc21,66.1% (active)
14,COC(=O)c1nc(-c2ccc3c(n2)C(=O)C(N)=C(OC)C3=O)c(N)c(-c2ccc(OC)c(OC)c2O)c1C,67.4% (active)
15,C[n+]1c2ccccc2nc2ccc(NCCO)cc21,35% (active)
16,O=c1c2ccccc2nc(/C=C/c2ccc(O)c(O)c2)n1-c1ccccc1,-7.92% (inactive)
17,O=c1[nH]c(=S)[nH]c(O)c1N=Nc1cc(S(=O)(=O)Nc2ccc(Cl)cc2)ccc1Cl,40.5% (active)
18,CC(=O)c1ccc2c(c1)C1C(Cl)C(Sc3ccccc3[N+](=O)[O-])CC1C(c1ccccc1)N2 (stereo unspecified),23.8% (inactive)
19,CC1Oc2cc3c(-c4c(O)cc(O)c5c(O)c6c(cc45)OC(C)C(C)C6=O)c(O)cc(O)c3c(O)c2C(=O)C1C (stereo unspecified),53.6% (active)
20,Cc1ccccc1NP(=O)(Oc1ccccc1F)Oc1ccccc1F,43.5% (active)
21,O=C(CF)NC(Nc1cccc2cccnc12)C(Cl)(Cl)Cl (stereo unspecified),53% (active)
22,NP(=O)(OCC(F)(F)F)Oc1ccc(Cl)cc1 (stereo unspecified),30.6% (active)
23,COc1ccc(C(O)P(=O)(Oc2ccccc2)Oc2ccccc2)cc1 (stereo unspecified),42.8% (active)
